Measured values: the supplement of paper PMC10849652
The full data set covers some 7,900 targets. This sample favours those with a hit. About 0.6% of all pairs of compound and target were hits. A number with no mark means an inactive call.

Legend:
Experiment in all cases: log2 fold change, soluble protein after heating vs DMSO (PISA); higher = thermal stabilisation; K562 cells, 10 uM, 30 min; active = over 0.2 and 3.5 SD of the protein, either way, in both replicates (recomputed)
[1] = compound: CS(=O)(=O)c1ccc(-c2cnc(N)c(C(=O)Nc3ccccc3)n2)cc1
Outline: (§1)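 Soluble protein was defined as the supernatant after 21,000xg for 90 min. It came from K562 cells at 2×10^6 cells/mL given 10 μM compound for 30 min, heated in aliquots for 3 min across 48°C-58°C, pooled, and extracted in PBS with 0.5% NP-40 at 4°C, and was quantified by TMTpro 16plex LC-MS/MS with equalised channel sums. Thermal stability against control samples, from duplicates, is reported as log2 fold change.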

crizotinib = compound: C[C@@H](Oc1cc(-c2cnn(C3CCNCC3)c2)cnc1N)c1c(Cl)ccc(F)c1Cl [crizotinib]
Outline: as §1

[2] = compound: C[C@@H]1COCCN1C2=NC(=NC(=C2)C3(CC3)S(=O)(=O)C)C4=C5C=CNC5=CC=C4
Outline: as §1

[3] = compound: C[C@H](C1=CC=C(C=C1)C(=O)NC2=C3C=CNC3=NC=C2)N
Outline: as §1

duvelisib = compound: C[C@H](Nc1ncnc2nc[nH]c12)c1cc2cccc(Cl)c2c(=O)n1-c1ccccc1 [duvelisib]
Outline: as §1

gandotinib = compound: Cc1cc(Nc2cc(CN3CCOCC3)c3nc(C)c(Cc4ccc(Cl)cc4F)n3n2)n[nH]1 [gandotinib]
Outline: as §1

tozasertib = compound: Cc1cc(Nc2cc(N3CCN(C)CC3)nc(Sc3ccc(NC(=O)C4CC4)cc3)n2)n[nH]1 [tozasertib]
Outline: as §1

[4] = compound: Cc1cc(SCc2sc(-c3ccc(C(F)(F)F)cc3)nc2C)ccc1OCC(=O)O
Outline: as §1

doramapimod = compound: Cc1ccc(-n2nc(C(C)(C)C)cc2NC(=O)Nc2ccc(OCCN3CCOCC3)c3ccccc23)cc1 [doramapimod]
Outline: as §1

ispinesib = compound: Cc1ccc(C(=O)N(CCCN)[C@@H](c2nc3cc(Cl)ccc3c(=O)n2Cc2ccccc2)C(C)C)cc1 [ispinesib]
Outline: as §1

Sequence of UniProt Q13111 (Q13111 whole entry, looked up): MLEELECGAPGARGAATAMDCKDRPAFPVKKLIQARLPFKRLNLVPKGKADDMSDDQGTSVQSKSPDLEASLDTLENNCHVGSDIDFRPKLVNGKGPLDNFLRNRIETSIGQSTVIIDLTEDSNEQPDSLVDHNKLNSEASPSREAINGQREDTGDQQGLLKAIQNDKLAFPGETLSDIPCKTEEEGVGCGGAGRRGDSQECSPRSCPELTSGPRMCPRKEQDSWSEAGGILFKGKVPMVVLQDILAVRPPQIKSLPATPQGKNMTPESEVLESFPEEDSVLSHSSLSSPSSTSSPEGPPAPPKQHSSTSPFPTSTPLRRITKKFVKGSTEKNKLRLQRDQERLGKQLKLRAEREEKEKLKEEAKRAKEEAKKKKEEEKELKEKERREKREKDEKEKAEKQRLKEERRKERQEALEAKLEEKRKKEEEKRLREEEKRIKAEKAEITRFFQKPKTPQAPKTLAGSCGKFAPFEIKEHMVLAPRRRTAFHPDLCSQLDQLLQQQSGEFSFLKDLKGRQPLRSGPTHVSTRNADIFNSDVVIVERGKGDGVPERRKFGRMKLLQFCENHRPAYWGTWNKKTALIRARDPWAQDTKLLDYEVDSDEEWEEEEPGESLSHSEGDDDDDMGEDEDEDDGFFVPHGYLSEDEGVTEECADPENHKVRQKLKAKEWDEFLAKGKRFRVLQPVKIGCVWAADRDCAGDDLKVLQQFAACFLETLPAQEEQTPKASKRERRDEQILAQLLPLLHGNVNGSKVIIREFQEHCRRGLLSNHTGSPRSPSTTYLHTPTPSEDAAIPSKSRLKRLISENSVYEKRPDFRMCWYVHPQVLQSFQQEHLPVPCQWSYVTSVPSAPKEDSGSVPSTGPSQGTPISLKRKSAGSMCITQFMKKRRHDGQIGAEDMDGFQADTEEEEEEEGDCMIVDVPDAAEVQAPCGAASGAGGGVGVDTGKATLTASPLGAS
Sequence of UniProt P55060 (P55060 whole entry, looked up): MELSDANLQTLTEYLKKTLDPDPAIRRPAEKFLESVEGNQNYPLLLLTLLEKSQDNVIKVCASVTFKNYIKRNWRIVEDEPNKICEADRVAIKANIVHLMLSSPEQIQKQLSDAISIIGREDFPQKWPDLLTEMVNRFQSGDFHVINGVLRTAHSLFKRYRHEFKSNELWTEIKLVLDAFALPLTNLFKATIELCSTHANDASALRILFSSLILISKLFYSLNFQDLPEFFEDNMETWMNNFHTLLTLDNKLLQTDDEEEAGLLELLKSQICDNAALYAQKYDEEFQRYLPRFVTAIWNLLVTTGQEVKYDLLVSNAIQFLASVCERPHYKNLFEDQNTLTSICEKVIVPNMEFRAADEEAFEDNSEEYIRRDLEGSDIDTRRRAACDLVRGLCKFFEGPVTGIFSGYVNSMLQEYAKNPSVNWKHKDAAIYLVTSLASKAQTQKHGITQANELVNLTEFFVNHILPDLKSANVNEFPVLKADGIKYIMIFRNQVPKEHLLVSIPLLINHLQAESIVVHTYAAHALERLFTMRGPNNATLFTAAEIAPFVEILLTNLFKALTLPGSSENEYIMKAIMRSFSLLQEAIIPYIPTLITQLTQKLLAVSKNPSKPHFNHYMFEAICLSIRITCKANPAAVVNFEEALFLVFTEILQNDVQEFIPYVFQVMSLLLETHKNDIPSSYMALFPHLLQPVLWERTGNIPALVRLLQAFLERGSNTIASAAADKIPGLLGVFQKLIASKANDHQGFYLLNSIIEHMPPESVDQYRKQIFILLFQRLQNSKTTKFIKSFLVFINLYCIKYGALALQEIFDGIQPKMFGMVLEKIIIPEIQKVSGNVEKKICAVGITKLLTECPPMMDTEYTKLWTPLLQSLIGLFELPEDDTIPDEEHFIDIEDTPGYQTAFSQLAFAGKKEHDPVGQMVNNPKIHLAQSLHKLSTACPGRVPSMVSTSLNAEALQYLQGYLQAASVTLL
Sequence of UniProt P24863 (P24863 whole entry, looked up): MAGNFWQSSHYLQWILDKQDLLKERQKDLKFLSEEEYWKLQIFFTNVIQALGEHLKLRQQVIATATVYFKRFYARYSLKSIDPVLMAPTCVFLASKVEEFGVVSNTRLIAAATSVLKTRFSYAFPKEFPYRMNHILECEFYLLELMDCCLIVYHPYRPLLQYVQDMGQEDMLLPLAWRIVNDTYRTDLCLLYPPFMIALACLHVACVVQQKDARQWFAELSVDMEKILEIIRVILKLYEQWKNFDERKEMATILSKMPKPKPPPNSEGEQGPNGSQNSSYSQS
Sequence of UniProt O75122 (O75122 whole entry, looked up): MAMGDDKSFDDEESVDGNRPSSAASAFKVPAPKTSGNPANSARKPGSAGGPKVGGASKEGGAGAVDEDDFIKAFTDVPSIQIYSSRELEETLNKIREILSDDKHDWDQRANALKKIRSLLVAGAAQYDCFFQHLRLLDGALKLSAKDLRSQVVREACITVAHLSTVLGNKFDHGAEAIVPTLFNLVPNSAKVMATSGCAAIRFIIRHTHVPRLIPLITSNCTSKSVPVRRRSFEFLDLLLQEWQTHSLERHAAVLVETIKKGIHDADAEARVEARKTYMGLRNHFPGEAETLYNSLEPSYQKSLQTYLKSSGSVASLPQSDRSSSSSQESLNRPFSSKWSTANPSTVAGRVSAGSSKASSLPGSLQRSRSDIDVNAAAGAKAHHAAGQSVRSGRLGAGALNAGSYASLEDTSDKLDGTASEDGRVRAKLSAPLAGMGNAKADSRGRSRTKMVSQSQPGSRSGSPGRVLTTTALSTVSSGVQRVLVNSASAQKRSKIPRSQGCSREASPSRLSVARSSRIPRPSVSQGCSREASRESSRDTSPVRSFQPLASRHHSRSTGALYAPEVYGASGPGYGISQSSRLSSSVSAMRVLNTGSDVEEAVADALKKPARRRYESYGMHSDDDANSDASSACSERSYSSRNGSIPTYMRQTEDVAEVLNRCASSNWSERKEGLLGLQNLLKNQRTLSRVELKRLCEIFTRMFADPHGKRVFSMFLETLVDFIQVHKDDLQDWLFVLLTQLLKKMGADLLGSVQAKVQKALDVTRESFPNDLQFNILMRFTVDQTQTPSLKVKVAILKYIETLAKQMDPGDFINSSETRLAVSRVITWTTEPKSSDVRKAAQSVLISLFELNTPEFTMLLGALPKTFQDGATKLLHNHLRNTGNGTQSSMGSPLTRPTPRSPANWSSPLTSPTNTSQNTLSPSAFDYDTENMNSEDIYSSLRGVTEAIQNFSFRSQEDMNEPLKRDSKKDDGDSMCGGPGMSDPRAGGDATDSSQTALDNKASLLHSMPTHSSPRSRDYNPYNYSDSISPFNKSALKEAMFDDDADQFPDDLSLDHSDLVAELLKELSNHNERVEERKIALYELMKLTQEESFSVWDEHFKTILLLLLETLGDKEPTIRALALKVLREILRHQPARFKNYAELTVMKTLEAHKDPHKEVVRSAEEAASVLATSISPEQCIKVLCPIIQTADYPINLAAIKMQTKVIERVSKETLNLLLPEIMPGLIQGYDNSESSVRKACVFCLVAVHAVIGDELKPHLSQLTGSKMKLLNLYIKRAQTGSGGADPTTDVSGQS
Sequence of UniProt P55210 (P55210 whole entry, looked up): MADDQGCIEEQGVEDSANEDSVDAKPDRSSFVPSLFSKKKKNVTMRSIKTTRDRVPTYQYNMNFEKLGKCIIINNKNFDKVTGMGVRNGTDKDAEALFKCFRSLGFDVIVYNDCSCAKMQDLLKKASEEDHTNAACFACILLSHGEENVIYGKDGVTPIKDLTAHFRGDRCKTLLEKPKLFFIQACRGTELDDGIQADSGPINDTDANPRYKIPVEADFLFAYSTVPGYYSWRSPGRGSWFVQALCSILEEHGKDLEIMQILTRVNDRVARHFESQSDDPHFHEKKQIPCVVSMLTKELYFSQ
Sequence of UniProt P11802 (P11802 whole entry, looked up): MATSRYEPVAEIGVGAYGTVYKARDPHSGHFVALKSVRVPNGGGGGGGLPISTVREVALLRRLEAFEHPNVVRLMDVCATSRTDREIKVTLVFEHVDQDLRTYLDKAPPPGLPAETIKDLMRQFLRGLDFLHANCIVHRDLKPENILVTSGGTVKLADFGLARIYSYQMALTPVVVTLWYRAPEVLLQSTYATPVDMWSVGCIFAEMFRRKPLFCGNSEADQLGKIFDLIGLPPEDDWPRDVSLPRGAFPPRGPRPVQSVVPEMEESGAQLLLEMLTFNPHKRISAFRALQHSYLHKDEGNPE
Sequence of UniProt Q14677 (Q14677 whole entry, looked up): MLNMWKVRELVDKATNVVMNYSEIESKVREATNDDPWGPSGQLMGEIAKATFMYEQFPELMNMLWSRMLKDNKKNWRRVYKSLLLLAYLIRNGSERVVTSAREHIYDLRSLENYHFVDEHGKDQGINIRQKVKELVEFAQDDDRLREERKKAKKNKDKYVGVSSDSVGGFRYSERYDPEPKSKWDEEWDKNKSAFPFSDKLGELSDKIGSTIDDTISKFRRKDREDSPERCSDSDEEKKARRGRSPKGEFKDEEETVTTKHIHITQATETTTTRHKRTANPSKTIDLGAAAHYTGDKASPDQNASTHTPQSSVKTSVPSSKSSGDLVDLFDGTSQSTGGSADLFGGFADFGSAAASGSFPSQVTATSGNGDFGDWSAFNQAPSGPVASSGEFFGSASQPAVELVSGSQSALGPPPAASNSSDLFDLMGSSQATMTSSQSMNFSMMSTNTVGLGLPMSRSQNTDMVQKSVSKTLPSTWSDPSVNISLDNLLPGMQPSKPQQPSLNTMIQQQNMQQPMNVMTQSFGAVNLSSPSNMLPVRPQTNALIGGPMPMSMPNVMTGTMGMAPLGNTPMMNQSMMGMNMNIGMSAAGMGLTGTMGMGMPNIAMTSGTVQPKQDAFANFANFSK
Sequence of UniProt Q9UJA2 (Q9UJA2 whole entry, looked up): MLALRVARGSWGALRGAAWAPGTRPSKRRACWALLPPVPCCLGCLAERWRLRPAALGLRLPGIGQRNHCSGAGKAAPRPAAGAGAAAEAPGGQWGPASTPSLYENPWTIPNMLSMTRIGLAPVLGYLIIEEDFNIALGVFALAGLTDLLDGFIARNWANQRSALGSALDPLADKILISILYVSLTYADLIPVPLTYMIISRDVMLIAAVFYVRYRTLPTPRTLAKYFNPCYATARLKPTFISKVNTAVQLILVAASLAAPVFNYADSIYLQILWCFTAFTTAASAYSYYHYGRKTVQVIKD

Target	log2 fold change [1]	log2 fold change (crizotinib)	log2 fold change [2]	log2 fold change [3]	log2 fold change (duvelisib)	log2 fold change (gandotinib)	log2 fold change (tozasertib)	log2 fold change [4]	log2 fold change (doramapimod)	log2 fold change (ispinesib)
CSE1L (UniProt P55060)	0.008	-0.063	0.083	-0.067	0.01	-0.174	0.066	0.024	-0.027	-0.003
CSNK2B (UniProt P67870)	0.05	-0.037	0.049	-0.128	0.075	-0.027	0.006	-0.005	-0.002	0.016
CAB39L (UniProt Q9H9S4)	0.13	0.036	-0.01	–	-0.014	0.448 (active)	0.03	0.053	0.024	-0.031
CCNC (UniProt P24863)	0.051	-0.004	0.027	0.247	0.044	-0.088	–	0.018	0.373 (active)	0.059
CRTC2 (UniProt Q53ET0)	-0.02	-0.077	0.08	–	–	–	-0.057	–	0.062	0.012
CASP8 isoform 9 (UniProt Q14790)	0.007	-0.02	-0.013	–	0.104	-0.07	0.181	-0.007	0.072	-0.151
CDK13 (UniProt Q14004)	-0.075	-0.124	-0.036	0.095	0.043	-0.414 (active)	-0.118	0.141	-0.006	0.063
CEP128 (UniProt Q6ZU80)	0.093	0.056	–	0.157	0.183	–	0.041	-0.07	0.102	–
CHST11 (UniProt Q9NPF2)	0.056	-0.106	-0.037	0.019	–	0.029	-0.033	–	0.087	-0.068
COPS3 isoform 2 (UniProt Q9UNS2)	0.054	0.046	0.116	–	–	-0.084	-0.165	–	0.028	-0.371
COG2 (UniProt Q14746)	-0.029	-0.17	0.094	0.483	-0.094	–	-0.153	0.061	0	-0.264
CD151 (UniProt P48509)	-0.151	0.208	0.07	-0.089	0.138	-0.19	-0.04	-0.043	-0.056	0.068
C22orf39 (UniProt Q6P5X5)	0.075	-0.303	0.06	-0.057	0	–	0.096	-0.135	0.072	-0.207
CCDC57 (UniProt Q2TAC2)	-0.026	0.06	0.065	0.139	–	–	0.04	–	-0.035	-0.034
CDC42SE1 (UniProt Q9NRR8)	0	-0.099	0.16	-0.031	0.029	–	-0.106	-0.04	-0.06	-0.341
CRTC1 isoform 2 (UniProt Q6UUV9)	-0.068	-0.016	0.192	–	0.139	0.008	-0.004	-0.076	0.005	-0.11
CDK4 (UniProt P11802)	0.108	-0.108	-0.152	0.377	0.104	–	–	0.021	0.079	0.094
CLINT1 isoform 3 (UniProt Q14677)	-0.019	0.02	–	0.159	-0.029	0.047	-0.025	-0.097	0.012	-0.001
CDKN1B (UniProt P46527)	-0.017	-0.018	-0.295	-0.065	0.059	0.077	–	-0.06	-0.071	-0.01

Target	log2 fold change [1]	log2 fold change (crizotinib)	log2 fold change [2]	log2 fold change [3]	log2 fold change (duvelisib)	log2 fold change (gandotinib)	log2 fold change (tozasertib)	log2 fold change [4]	log2 fold change (doramapimod)	log2 fold change (ispinesib)
CHAF1A (UniProt Q13111)	-0.015	0.058	-0.058	0.15	0.051	-0.035	–	-0.04	0.025	-0.098
CAV2 (UniProt P51636)	-0.067	-0.087	–	–	0.075	0.043	-0.115	0.035	0.13	–
CHST10 (UniProt O43529)	0.235	-0.206	0.014	0.009	–	0.087	-0.037	–	0.015	-0.009
CRLS1 (UniProt Q9UJA2)	-0.228	0.02	–	-0.047	-0.025	-0.083	0	0.05	0.023	–
CENPE (UniProt Q02224)	0.231	-0.018	–	-0.908	-0.563	0.052	-0.155	0.24	0.108	-0.321
CHD3 isoform 3 (UniProt Q12873)	-0.036	-0.128	0.068	0.079	0.01	0.237	0.23	0.14	0.026	-0.193
CDK16 isoform 2 (UniProt Q00536)	0.03	-0.036	0.06	-0.07	0.058	0.436 (active)	–	0.096	-0.022	-0.046
COMMD3-BMI1 (UniProt R4GMX3)	0.074	–	-0.031	0.019	–	-0.011	-0.048	–	–	–
CLPTM1L (UniProt G5E9Z2)	-0.317	–	0.073	0.067	–	-0.382	-0.049	–	–	–
CFAP58 (UniProt Q5T655)	–	–	–	–	–	-0.011	–	–	–	-0.165
CRTC3 (UniProt Q6UUV7)	-0.004	–	0.177	0.071	–	–	-0.121	–	–	0.129
CLN3 (UniProt Q13286)	–	-0.327	0.066	0.071	0.096	–	-0.006	-0.085	-0.047	-0.307
C5orf30 (UniProt Q96GV9)	–	–	0.352	–	–	–	-0.24	–	–	–
CEMIP2 (UniProt Q9UHN6)	–	0.075	0.023	0.03	0.037	-0.129	0	-0.136	-0.144	-0.148
CLASP2 (UniProt O75122)	–	-0.21	–	0.155	–	–	–	–	0.132	-0.007
CCNT2 (UniProt O60583)	-0.226	–	-0.148	–	-0.107	-0.065	-0.291	0.047	–	-0.147
CASP7 isoform 3 (UniProt P55210)	–	–	0.3	–	-0.024	-0.155	–	-0.271	–	–
CDK2AP2 (UniProt O75956)	–	0.213	0.173	-0.015	–	–	–	–	-0.014	-0.011
CHPT1 (UniProt Q8WUD6)	0.064	–	-0.07	0.023	0.025	0.038	-0.016	0.015	–	-1.09 (active)
